Experimental findings from ChEMBL document CHEMBL2218924, “A broad activity screen in support of a chemogenomic map for kinase signalling research and drug discovery” (Biochem J, 2013) are described below.

Experiment [1] addresses T1, Ephrin type-B receptor 1 (Homo sapiens) (UniProt P54762).
T1 sequence (whole entry): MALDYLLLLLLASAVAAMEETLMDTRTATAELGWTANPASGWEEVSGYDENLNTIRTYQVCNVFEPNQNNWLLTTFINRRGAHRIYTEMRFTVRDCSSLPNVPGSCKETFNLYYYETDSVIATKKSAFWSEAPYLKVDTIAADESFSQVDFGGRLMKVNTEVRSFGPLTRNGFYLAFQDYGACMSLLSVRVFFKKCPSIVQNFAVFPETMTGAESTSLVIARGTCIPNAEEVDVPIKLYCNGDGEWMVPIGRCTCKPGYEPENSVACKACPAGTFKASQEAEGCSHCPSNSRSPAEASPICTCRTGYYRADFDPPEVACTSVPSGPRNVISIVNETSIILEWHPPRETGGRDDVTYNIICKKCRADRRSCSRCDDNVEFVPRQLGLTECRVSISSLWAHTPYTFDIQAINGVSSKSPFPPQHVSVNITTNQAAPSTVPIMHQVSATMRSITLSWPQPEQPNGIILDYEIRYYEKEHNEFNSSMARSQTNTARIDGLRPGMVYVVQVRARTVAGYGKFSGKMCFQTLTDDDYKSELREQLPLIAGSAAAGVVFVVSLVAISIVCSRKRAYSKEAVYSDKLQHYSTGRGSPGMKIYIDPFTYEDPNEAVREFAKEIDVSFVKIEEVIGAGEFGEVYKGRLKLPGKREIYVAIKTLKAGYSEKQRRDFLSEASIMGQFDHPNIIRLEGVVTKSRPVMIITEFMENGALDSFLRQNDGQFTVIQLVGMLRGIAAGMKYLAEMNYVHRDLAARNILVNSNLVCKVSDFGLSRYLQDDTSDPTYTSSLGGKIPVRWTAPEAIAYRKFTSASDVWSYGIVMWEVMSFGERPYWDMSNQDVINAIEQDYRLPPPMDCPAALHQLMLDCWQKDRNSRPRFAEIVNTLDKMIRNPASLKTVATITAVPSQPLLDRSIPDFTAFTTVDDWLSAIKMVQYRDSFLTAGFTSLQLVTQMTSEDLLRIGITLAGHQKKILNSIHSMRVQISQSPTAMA
The conditions noted are these: at 10 µM.

The target of experiment [2] is T2, Ephrin type-B receptor 2 (Homo sapiens) (UniProt P29323).
T2 sequence (whole entry): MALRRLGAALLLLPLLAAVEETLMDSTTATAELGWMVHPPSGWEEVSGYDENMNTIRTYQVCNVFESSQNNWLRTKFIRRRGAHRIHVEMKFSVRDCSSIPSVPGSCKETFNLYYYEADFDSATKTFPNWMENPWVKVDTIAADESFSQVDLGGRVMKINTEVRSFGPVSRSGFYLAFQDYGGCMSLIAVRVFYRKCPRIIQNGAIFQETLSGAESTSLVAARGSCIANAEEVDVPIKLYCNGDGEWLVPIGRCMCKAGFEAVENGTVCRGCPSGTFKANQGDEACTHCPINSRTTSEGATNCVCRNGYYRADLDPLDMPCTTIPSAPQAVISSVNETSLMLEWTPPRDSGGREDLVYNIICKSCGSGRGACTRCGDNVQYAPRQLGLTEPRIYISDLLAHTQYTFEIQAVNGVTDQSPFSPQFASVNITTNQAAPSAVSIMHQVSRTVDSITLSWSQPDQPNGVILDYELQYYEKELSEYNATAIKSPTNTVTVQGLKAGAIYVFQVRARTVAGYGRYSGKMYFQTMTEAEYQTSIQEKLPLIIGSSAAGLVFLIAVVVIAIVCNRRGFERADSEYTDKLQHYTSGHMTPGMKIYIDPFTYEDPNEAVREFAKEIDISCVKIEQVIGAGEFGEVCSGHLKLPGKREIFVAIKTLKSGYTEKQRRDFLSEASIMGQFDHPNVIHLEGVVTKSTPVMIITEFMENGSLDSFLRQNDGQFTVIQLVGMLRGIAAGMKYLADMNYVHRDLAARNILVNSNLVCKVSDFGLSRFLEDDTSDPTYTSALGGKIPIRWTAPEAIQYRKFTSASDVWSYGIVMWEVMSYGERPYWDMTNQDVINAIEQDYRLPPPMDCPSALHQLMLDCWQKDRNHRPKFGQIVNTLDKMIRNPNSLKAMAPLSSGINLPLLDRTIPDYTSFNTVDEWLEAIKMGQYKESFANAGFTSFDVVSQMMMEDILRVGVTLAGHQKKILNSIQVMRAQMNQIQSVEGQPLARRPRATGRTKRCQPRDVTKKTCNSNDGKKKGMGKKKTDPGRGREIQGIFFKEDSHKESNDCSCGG
The note with it: at 1 µM.

Experiment [3] addresses T2, Ephrin type-B receptor 2 (Homo sapiens). The note with it: at 10 µM.
Experiment [4] deals with T3, Ephrin type-B receptor 3 (Homo sapiens) (UniProt P54753).
T3 sequence (whole entry): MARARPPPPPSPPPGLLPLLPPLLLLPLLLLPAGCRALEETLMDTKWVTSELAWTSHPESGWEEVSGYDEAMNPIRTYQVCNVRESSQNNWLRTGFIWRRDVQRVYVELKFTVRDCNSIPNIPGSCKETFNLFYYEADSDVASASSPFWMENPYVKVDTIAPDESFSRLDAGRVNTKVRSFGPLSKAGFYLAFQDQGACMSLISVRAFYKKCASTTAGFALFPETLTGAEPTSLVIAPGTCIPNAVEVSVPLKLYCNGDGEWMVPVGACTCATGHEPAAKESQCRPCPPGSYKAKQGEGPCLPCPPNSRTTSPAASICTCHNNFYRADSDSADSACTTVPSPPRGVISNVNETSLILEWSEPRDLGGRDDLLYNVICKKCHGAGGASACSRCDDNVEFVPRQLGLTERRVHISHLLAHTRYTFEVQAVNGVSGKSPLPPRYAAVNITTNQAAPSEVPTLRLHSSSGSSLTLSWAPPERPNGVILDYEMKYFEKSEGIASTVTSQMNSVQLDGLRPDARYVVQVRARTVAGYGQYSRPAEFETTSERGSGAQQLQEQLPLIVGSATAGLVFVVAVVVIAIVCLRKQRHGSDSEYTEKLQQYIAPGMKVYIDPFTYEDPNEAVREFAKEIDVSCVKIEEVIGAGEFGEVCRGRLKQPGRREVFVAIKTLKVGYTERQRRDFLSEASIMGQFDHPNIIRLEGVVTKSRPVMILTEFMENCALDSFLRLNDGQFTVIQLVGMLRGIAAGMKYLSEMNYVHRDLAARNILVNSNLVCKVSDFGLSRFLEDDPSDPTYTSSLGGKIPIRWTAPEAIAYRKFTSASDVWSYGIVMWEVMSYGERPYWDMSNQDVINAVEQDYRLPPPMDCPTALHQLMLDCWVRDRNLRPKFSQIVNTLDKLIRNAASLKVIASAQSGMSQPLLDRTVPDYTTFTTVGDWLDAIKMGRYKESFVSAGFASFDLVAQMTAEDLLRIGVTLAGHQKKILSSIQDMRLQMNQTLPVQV
The conditions noted are these: at 1 µM.

In experiment [5] the target is T3, Ephrin type-B receptor 3 (Homo sapiens). The conditions noted are these: at 10 µM.
For experiment [6], the target named is T4, Ephrin type-B receptor 4 (Homo sapiens) (UniProt P54760).
T4 sequence (whole entry): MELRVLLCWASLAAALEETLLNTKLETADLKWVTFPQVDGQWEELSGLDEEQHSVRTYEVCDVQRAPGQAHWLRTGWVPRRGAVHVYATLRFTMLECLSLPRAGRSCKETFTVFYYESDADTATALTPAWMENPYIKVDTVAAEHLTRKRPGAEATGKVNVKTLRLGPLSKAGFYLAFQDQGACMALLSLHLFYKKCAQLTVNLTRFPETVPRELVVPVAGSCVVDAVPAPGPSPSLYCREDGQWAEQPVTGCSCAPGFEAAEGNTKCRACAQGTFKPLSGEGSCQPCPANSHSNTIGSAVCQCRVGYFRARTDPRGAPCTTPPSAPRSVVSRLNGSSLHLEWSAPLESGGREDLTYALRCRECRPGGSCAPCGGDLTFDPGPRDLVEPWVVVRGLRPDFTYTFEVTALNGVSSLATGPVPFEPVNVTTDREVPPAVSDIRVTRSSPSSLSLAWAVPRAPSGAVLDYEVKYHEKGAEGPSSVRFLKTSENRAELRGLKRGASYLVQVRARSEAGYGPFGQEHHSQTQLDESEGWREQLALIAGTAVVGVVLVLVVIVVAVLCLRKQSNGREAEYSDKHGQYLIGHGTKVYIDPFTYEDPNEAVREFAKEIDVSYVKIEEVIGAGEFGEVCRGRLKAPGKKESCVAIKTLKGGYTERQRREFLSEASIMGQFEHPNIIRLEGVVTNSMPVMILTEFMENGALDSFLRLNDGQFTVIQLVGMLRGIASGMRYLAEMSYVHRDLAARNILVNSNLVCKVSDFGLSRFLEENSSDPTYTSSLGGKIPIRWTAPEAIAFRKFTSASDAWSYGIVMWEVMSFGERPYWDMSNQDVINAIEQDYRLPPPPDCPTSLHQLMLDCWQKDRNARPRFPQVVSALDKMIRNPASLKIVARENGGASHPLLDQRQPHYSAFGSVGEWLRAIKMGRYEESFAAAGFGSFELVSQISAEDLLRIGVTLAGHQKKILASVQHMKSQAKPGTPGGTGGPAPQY
The conditions noted are these: at 1 µM.

Experiment [7] has as its target T4, Ephrin type-B receptor 4 (Homo sapiens). The note with it: at 10 µM.
Experiment [8] deals with Receptor tyrosine-protein kinase erbB-4 (Homo sapiens) (UniProt Q15303). The conditions noted are these: at 1 µM.
Receptor tyrosine-protein kinase erbB-4 (Homo sapiens), sequence (Q15303 whole entry): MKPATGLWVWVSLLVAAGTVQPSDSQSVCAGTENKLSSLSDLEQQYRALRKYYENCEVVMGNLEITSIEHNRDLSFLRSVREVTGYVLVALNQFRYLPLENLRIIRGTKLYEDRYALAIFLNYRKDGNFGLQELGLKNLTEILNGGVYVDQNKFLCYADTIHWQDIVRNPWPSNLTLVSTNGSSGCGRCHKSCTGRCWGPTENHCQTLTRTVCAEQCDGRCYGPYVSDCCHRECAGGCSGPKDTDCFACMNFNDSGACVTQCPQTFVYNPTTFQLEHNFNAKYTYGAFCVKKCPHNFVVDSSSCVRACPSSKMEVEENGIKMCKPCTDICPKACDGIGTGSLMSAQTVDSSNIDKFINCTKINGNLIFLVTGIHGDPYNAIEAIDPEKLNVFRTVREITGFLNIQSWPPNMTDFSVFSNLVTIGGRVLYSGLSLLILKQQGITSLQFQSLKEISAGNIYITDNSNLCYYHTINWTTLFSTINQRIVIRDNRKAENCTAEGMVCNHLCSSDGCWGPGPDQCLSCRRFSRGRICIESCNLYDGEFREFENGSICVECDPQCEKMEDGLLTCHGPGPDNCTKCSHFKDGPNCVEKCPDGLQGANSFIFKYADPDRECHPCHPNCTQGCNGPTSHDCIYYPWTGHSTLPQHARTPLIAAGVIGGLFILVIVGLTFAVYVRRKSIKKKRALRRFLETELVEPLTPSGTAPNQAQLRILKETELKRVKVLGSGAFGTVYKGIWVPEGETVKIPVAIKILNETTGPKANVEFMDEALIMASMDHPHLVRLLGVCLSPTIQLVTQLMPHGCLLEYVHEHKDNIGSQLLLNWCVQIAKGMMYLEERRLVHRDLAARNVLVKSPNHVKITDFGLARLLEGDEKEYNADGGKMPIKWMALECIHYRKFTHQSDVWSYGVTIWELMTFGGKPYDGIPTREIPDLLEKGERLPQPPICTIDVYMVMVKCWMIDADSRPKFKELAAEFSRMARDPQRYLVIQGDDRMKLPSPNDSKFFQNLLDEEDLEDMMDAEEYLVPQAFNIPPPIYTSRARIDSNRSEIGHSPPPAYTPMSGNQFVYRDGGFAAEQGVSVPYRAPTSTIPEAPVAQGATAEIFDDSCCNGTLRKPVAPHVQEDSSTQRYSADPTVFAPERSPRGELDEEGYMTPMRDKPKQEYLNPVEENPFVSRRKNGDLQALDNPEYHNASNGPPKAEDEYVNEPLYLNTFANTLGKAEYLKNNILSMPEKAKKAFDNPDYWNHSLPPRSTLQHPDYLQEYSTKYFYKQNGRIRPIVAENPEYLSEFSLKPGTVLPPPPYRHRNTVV
Experiment [9] has the same target. The conditions noted are these: at 10 µM.
Experiment [10] addresses Focal adhesion kinase 1 (Homo sapiens) (UniProt Q05397). The conditions noted are these: at 1 µM.

Focal adhesion kinase 1 (Homo sapiens), sequence (Q05397 2-1052 limits assumed): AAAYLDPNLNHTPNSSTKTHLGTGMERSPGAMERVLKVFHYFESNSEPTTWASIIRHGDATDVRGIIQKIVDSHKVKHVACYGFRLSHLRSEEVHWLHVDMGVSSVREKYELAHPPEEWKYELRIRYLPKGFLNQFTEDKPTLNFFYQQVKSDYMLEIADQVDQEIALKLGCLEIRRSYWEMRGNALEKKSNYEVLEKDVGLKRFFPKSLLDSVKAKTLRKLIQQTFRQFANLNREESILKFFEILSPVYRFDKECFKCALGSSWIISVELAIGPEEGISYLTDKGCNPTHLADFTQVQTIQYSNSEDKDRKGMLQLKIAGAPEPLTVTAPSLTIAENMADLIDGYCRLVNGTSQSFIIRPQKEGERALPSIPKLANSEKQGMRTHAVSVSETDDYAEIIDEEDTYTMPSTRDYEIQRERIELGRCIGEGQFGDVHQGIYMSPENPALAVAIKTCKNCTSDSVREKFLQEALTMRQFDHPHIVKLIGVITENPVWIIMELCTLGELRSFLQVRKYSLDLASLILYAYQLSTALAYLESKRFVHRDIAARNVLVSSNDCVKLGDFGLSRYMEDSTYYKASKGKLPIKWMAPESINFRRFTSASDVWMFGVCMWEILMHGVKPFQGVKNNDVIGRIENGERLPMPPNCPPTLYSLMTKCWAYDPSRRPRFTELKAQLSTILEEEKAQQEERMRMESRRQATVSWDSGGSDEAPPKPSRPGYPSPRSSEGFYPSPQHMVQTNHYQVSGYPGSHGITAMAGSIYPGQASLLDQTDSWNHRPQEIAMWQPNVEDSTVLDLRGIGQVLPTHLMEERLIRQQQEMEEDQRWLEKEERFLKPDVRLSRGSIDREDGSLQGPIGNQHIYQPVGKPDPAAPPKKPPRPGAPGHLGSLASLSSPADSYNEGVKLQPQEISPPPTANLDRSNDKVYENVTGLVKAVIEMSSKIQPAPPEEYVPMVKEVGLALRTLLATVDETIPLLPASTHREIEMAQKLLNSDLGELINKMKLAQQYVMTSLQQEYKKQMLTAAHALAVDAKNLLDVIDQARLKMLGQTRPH

A word on the residual activity: it is the signal under treatment as a percentage of the control signal. For the compound `CNc1cc2c(Nc3cccc(Br)c3)ncnc2cn1`, the residual activity in experiment [1] is 62%; in [2], 94%; in [3] it was 62%; in experiment [4], 95% (inactive); in [5] it was 120%; in experiment [6], 63%. Also, the residual activity in [7] amounted to 13%; in [8], 42%; in [9], 31%; in [10] it was 107%.
